From PubChem BioAssay
Hits are enriched below; roughly 2.4% of the tested compounds scored in any of these assays.
TGFb inhibitor: blocks TGF-b signaling; AID 588855; 1.2% of 410,000 active; HepG2 CAGA-GFP TGF-b/SMAD3 reporter, GFP fluorescence, 18 h; TGF-beta stimulated, 500 pg/mL final; Potency, µM (highest dose often 46.1 µM), for inactives: top-dose activity, negative = inhibition, most hits filed as inhibitors; further: on the % scale 0 is the no-effect control and ±100 the full control effect; nearly all actives have a fitted effect of over 65% in size
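Smad-responsive CAGA-GFP expression was quantified in HEPG2 cells exposed to compounds and 500 pg/mL final TGF-beta for 18 h at 37 degrees C; unstimulated wells defined full inhibition.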
ATXN2 expr inh: inhibitors of ATXN2 expression; HEK-293 ATXN2-luciferase reporter, luminescence, 24 h; Potency, µM (highest dose often 57 µM), inactives show at the top dose activity change, negative = inhibition, most hits filed as inhibitors; 0.72% of 360,000 active; further: on the % scale 0 is the no-effect control and ±100 the full control effect; nearly all actives have a fitted effect of over 55% in size
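ATXN2-luciferase reporter cells (luciferase flanked by upstream and downstream ATXN2 gene portions) were treated 24 h at 37 °C with compounds at up to 57 uM. SteadyGlo luminescence gave expression; GF-AFC fluorescence gave viability.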
Apoferritin bind: candidate novel general anesthetic via apoferritin binding. P02791. apoferritin/1-aminoanthracene competitive binding, fluorescence. Potency, µM (series often up to 77.5 µM), for the others: at the highest dose activity change, negative = displacement, actives largely listed as inhibitors. 0.074% of 350,000 active. AID 485281; further: on the % scale 0 is the no-effect control and ±100 the full control effect; nearly all actives have a fitted effect of over 20% in size
Target sequence (P02791 2-175 limits assumed): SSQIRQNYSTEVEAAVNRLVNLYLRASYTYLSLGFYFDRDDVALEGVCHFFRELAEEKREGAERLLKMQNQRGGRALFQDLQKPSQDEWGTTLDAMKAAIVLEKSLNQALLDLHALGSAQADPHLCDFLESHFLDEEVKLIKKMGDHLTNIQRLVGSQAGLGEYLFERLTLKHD
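Steps: apoferritin (10 uM) was premixed with half-saturated 1-AMA in PBS, compounds were pin-transferred, plates stood 10 min at room temperature, fluorescence was read at 380/535 nm, and curves were fitted with a Hill equation.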
ATXN viability: reduces viability in counter-screen for ATXN expression inhibitors; S2 cells (HEK-293 line with an ATXN2-luciferase reporter) viability, CellTiter-Fluor protease fluorescence, 24 h; Potency, µM (series often up to 56.7 µM), most hits filed as cytotoxic; 0.49% of 400,000 active; further: nearly all actives have a fitted effect of over 40% in size
HepG2 viability: kills HepG2 cells in TGF-b inhibitor counter-screen | Potency, µM (doses to about 46.1 µM), for inactives: at the highest dose activity change, negative = cytotoxicity, hits mostly cytotoxic | 0.76% of 410,000 active | HepG2 CAGA-GFP viability, ATP luminescence, 18 h
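CellTiter-Glo luminescence gave cytotoxicity after 18 hours at 37 degrees C. The cells were HepG2 CAGA-GFP in 1% FBS DMEM, stimulated with 500 pg/mL TGF-beta after compound addition. %Activity was normalised to no-cell wells (complete cell-killing) and DMSO (no toxicity), and curves were fitted and classified.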
The depositor's hits bear a star; i = inactive; ? = inconclusive; nt = not tested or not shown. The call rests on the fitted dose curve; in most records, active means well fitted curve in the direction sought with a large enough effect; inconclusive means small, poorly fitted or top-dose-only effect, or another doubt; inactive means no such curve, though single readings can be large; an effect the other way counts as inactive or inconclusive. Potency means the concentration at half of the fitted maximal effect.

SMILES	TGFb inhibitor	ATXN2 expr inh	Apoferritin bind	ATXN viability	HepG2 viability
CC(CCC(C)C(C)(C)C)[C@@H]1CC[C@H]2C3C[C@H](OS(O)(=S)=S)[C@H]4C[C@H](OS(O)(=S)=S)[C@@H](OS(O)(=S)=S)C[C@]4(C)[C@H]3CC[C@]12C (stereo partly drawn) (tested in a mixture with another compound)	?	?	nt	18µM*	16µM*
CN(C(=O)/C=C/c1ccccc1)C1CCS(=O)(=O)C1 (stereo not drawn)	11%	1%	-5%	i	4%
CC[C@H](C)[C@H](NC(=O)CNC(=O)[C@H](CCCNC(=N)N)NC(=O)CNC(=O)[C@@H](NC(=O)[C@H](Cc1ccc(O)cc1)NC(=O)[C@H](Cc1c[nH]c2ccccc12)NC(=O)[C@H](C)NC(=O)[C@@H]1CCCN1C(=O)[C@H](CC(N)=O)NC(=O)[C@@H](NC(=O)[C@H](CC(=O)O)NC(=O)[C@@H]1CCCN1C(=O)[C@@H](N)[C@@H](C)O)[C@@H](C)CC)[C@@H](C)O)C(=O)N[C@@H](CCCNC(=N)N)C(=O)N1CCC[C@H]1C(=O)N[C@H](C(=O)NCC(=O)N[C@@H](CCCNC(=N)N)C(=O)N[C@@H](Cc1ccccc1)C(N)=O)C(C)C	nt	nt	5%	nt	nt
Cc1cc(C)cc(NS(=O)(=O)c2ccc3c(c2)CCCN3C(=O)C2CCC2)c1	?	?	5%	25µM*	-34%
CCOc1ccccc1NC(=O)C(=O)NCCC1=CCCCC1	?	5%	-10%	i	-2%
CNS(=O)(=O)c1cc(-c2nnc(Nc3ccc(NC(C)=O)cc3)c3ccccc23)ccc1C	?	13%	-6%	i	13%
COc1ccc(S(=O)(=O)NCc2ccco2)cc1NC(=O)c1ccccc1	4%	-10%	-6%	i	8%
CC(C)NC(=O)Nc1ccc2c(c1)C(=O)N([C@H](C)CO)C[C@H](C)[C@@H](CN(C)Cc1ccc(C(F)(F)F)cc1)OCCCC[C@H](C)O2	16µM*	?	nt	nt	-36%
O=C(CO)[C@@H](O)[C@H](O)[C@@H](O)CO	nt	2%	nt	i	nt
C/C(=N\NC(=O)c1ccc(F)cc1)c1ccccn1	1.1µM*	nt	-15%	?	-44%
CC1(C)CCN2CCC(C)(C)c3c(O)ccc1c32	61%	3.2µM*	-5%	?	-18%
O=C(Nc1ccc2nc3n(c(=O)c2c1)CCCC3)c1cccc([N+](=O)[O-])c1	0%	8%	-17%	?	-5%
Cc1cccc(C(=O)N2CCC(=O)N(C(COCc3cccc(C(F)(F)F)c3)Cc3ccccc3)CC2)c1 (stereo not drawn)	?	0%	-14%	32µM*	-56%
O=C(NCCc1ccccc1)c1ccc(CSc2nc3ccncc3n2Cc2ccccc2F)cc1	7.1µM*	-18%	30%	?	-19%
CCc1ccc(OCC(=O)NC(NC(=S)Nc2ccccc2)C(Cl)(Cl)Cl)cc1 (stereo not drawn)	?	?	3%	i	11µM*
CC(=O)NC(c1ccccc1)c1cc([N+](=O)[O-])c2cccnc2c1O (stereo not drawn)	?	?	-13%	?	3%
COc1cccc(-c2cnc3c(NC=O)cc(-c4ccoc4)cn23)c1	?	-9%	nt	?	-1%
C[C@@H](Oc1cc(-n2cnc3ccc(CN4CCN(C)CC4)cc32)sc1C(N)=O)c1ccccc1C(F)(F)F	nt	31µM*	nt	nt	nt
Cc1ccc2c(c1)N(CC(=O)OCC(=O)NCc1ccccc1)C(=O)CO2	-5%	8%	-4%	i	4%
CCCCOc1ccc(CNC(=O)c2cnc3sc(N4CCOCC4)nn3c2=O)cc1	-1%	nt	4.5µM*	nt	4%
Cc1ccc(NC(=S)c2nc3ccccc3[nH]2)c(C)c1	-19%	82%	2%	i	-23%
CN(C)CCCN(C(=O)c1ccco1)c1nc2cc3c(cc2s1)OCO3	-19%	14µM*	-14%	i	-30%
Cc1ccc(CNC(=O)CN2C(=O)CCc3cc(S(=O)(=O)N4CCCCC4)ccc32)cc1	-10%	-38%	-7%	i	-5%
O=C(Cn1nnc(-c2ccccc2)n1)N/N=C/c1cc([N+](=O)[O-])ccc1O	9%	?	-10%	?	6%
Cc1nc(NCc2ccc3nsnc3c2)sc1-c1ccn(C)n1	nt	nt	nt	i	nt
COc1ccc(C2C(O)C(c3c[nH]c4ccccc34)=NN2C(=O)CCl)cc1 (stereo not drawn)	2.2µM*	6.3µM*	-4%	7.9µM*	4µM*
CCCN(CCC)CC(O)Cn1cc(/C=C/C(=O)c2ccc(OCC)cc2)c2ccccc21 (stereo not drawn)	?	?	-11%	nt	13µM*
O=C(N/N=C(\c1ccccc1)c1cccnc1)C(O)(c1ccccc1)c1ccccc1	-15%	0%	-17%	i	11µM*
OCCN(CCCn1c(C(F)(F)F)nc2ccccc21)c1nc(CN2CCCCC2)cs1	-26%	8%	?	i	0%
